The text below walks through data of PubChem BioAssay AID1490 (National Center for Advancing Translational Sciences (NCATS), 2009).

Several values for one entry are separate records, joined by “and”; a condition that tells them apart may be missing. Equal entries are not always repeated. Among all 310,000 compounds or so, about 11,000 (3.5%) were called active. Not shown: some 4% with an inconclusive outcome. Only a selection was taken, and actives are over-represented in it overall. A number with no mark means an inactive call. Calls come from the whole dose curve; as a rule, active = well fitted inhibition curve with a large enough effect; inconclusive = small, poorly fitted or top-dose-only effect, or another doubt; inactive = no such curve, though single readings can be large or run the other way.
Potency is the fitted concentration of half-maximal effect.

The target in the assay is 4'-phosphopantetheinyl transferase ffp (Bacillus subtilis) (UniProt Q9F4F7). Put plainly: qHTS Assay for Inhibitors of Bacillus subtilis Sfp phosphopantetheinyl transferase (PPTase).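 For largest response in the series, negative = inhibition: 0% = enzyme reaction without inhibitor and -100% = no enzyme wells.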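 Note: the enzyme is Sfp with the accession as filed and its product quenches rhodamine fluorescence.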 The conditions noted are these: Biochemical Sfp PPTase activity. The procedure, abridged:
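Buffer: 50 mM Hepes-Na pH 7.6, 10 mM MgCl2, 0.01% Nonidet P-40, 0.01% BSA. Enzyme 15 nM, pre-exposed to compound 15 min; substrates then added and fluorescence change tracked over 30 min.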
In the case of `C=CCc1ccccc1OCC(O)CN1CCN(CCO)CC1` (stereo unspecified), the largest response in the series, negative = inhibition was 5.68%.

For `Cc1noc(C)c1-c1cc(NCc2cccnc2)ncn1`, the largest response in the series, negative = inhibition was -20.7%.

As to `S=c1[nH]nc(-c2ccncc2)n1/N=C/c1ccccc1Cl`, the largest response in the series, negative = inhibition is -1.85%.

On to `O=C(c1c(Cl)cccc1Cl)N1CCN(c2cccc3[nH]ccc23)CC1`, for which the Potency is 89.1 µM (active).

On to `COc1ccccc1NC(=O)CSc1nnc(CNC(=O)c2ccccc2F)o1`, for which the largest response in the series, negative = inhibition is 15.2%.

With `CC(C)(C)c1ccc(C(=O)N2CCC(C(=O)N3CCCCC3)CC2)cc1`, the largest response in the series, negative = inhibition is 4.51%.

With `Cc1ccc(OCc2nc3ccccc3n2C)cc1`, the largest response in the series, negative = inhibition was 16.9%.

With `C#CCOc1ccccc1/C=C1/C(=O)ON=C1C`, the Potency is 50.1 µM (active).

Take `Cn1cc[n+](C)c1COc1ccc(C=O)cc1`: the largest response in the series, negative = inhibition is 12%.

Take `CC(Sc1sc(=S)sc1SC(C)C(=O)O)C(=O)O` (stereo unspecified): the Potency is 79.4 µM (active).

Regarding `O=C(CSc1nncs1)NC1CCCc2ccccc21` (stereo unspecified), the largest response in the series, negative = inhibition is 15.6%.

For the compound `S=C(NCCc1ccccc1)N1CCCCC1`, the largest response in the series, negative = inhibition is 5.57%.

In the case of `Cc1ccc(C(=O)OCC(=O)NC(=O)Cc2ccccc2)c(O)c1`, the largest response in the series, negative = inhibition is 15.9%.

For the compound `CC(NC(=O)Nc1cccc([N+](=O)[O-])c1)c1ccc2c(c1)OCO2` (stereo unspecified), the largest response in the series, negative = inhibition is -3.6%.

Take `O=C(N/N=C/c1cc2c(cc1Br)OCO2)C1COc2ccccc2O1` (stereo unspecified): the largest response in the series, negative = inhibition was 0.904%.

In the case of `COC(=O)Cn1c(O)c(N=NC(=O)OC)c2ccccc21`, the largest response in the series, negative = inhibition was 4.81%.

In the case of `COC(=O)NNC1=CC(=O)CC(C)(C)C1`, the largest response in the series, negative = inhibition was -3.96%.

Take `CCOc1ccc2nc(C(=O)N3CCCC(C)C3)sc2c1` (stereo unspecified): the Potency is 25.1 µM (active).

As for `CN(Cc1ccccc1)C(=O)C1CCCN(c2ncnc3c2nc2n3CCCCC2)C1` (stereo unspecified), the largest response in the series, negative = inhibition is -5.59%.

As to `CCC/C(C)=N\Nc1nc2c(c(=O)n(C)c(=O)n2C)n1C`, the Potency is 39.8 µM (active).

In the case of `CC(=O)OC1C([N+]2(C)CCCCC2)C[C@H]2C3CC[C@H]4C[C@H](OC(C)=O)C([N+]5(C)CCCCC5)CC4(C)C3CCC12C` (stereo partly specified), the largest response in the series, negative = inhibition is 11.5%.

As for `Cc1noc(C)c1CCC(=O)N1CCCC(CO)(Cc2ccccc2)C1` (stereo unspecified), the largest response in the series, negative = inhibition is -6.98%.

Turning to `COc1ccc(CCCOC(Cn2ccnc2)c2ccc(OC)cc2)cc1` (stereo unspecified), the largest response in the series, negative = inhibition is 10.3% and -14.1%.

On to `COc1ccc(Cl)cc1NS(=O)(=O)c1cccc(C(=O)NCC2CCCO2)c1` (stereo unspecified), for which the largest response in the series, negative = inhibition is 12.9%.

On to `CC(C)[C@H](NC(=O)N1CCn2c1nc1ccccc12)C(=O)NCc1ccc2c(c1)OCO2`, for which the largest response in the series, negative = inhibition is 20.1%.

On to `Cc1ccccc1-c1nc(N(C)Cc2ccco2)c2ccccc2n1`, for which the largest response in the series, negative = inhibition was -22.5%.

On to `CC(=O)Nc1cccc(NC(=O)CSc2nccn2Cc2ccc(F)cc2)c1`, for which the largest response in the series, negative = inhibition is 11.3%.

On to `O=C(c1ccc(Cl)c(S(=O)(=O)N2CCCCC2)c1)N1CCCCCC1`, for which the largest response in the series, negative = inhibition was 16.4%.

Turning to `COc1ccc(C2=NN(C(C)=O)C(c3ccccc3)C2)cc1` (stereo unspecified), the largest response in the series, negative = inhibition was 9.33%.

On to `Cc1n[nH]c(=O)nc1N/N=C/c1cccs1`, for which the largest response in the series, negative = inhibition is 4.06%.

Turning to `Cc1ccc(-c2nn(-c3ccccc3)cc2CN(Cc2ccccc2)C(=O)CCC(=O)O)o1`, the Potency is 8.91 µM (active).

As for `COc1cccc(OCC(=O)NNC(=O)c2cnccn2)c1`, the largest response in the series, negative = inhibition was -17.6%.

In the case of `O=c1c(O)c(Br)ccc2c(Br)c(O)c(O)c(O)c12`, the Potency is 44.7 µM (active).

As for `Cc1cccc(Nc2nc(-c3ccccc3)cs2)n1`, the largest response in the series, negative = inhibition is -27.9%.

`O=C(COCc1cc(-c2ccc3c(c2)OCO3)on1)N1CCN(c2cccc(Cl)c2)CC1`: the largest response in the series, negative = inhibition is -5.35%.

With `O=C(O)c1n[nH]nc1-c1ccccc1`, the Potency was 70.8 µM (active).

For `Cn1c(SCC(=O)Nc2ccc(Br)cc2F)nnc1-c1ccco1`, the largest response in the series, negative = inhibition is 1.27%.

With `N=C(N)SCc1cccc2ccccc12`, the largest response in the series, negative = inhibition was -0.359%.

Consider `CCOc1ccc(S(=O)(=O)NCCSc2ccccc2)cc1`, for which the largest response in the series, negative = inhibition was 6.97%.

As for `Clc1ccccc1CSc1nnc(-c2ccco2)c(-c2ccco2)n1`, the Potency is 20 µM (active).

In the case of `O=[N+]([O-])c1ccc(N/N=C2/CCCCC2c2ccccn2)c([N+](=O)[O-])c1` (stereo unspecified), the Potency was 35.5 µM (active).

Regarding `N=c1c2c3c(sc2ncn1N)CCCC3`, the largest response in the series, negative = inhibition was 13.2%.

With `N#Cc1cccc(NC(=O)CN2CCCCCC2)c1`, the largest response in the series, negative = inhibition was 7.01%.

As to `Cc1csc(NC(=O)Nc2ccccc2[N+](=O)[O-])n1`, the largest response in the series, negative = inhibition is -6.55%.

On to `Fc1ccc(-c2ccc(NCCN3CCOCC3)nn2)cc1`, for which the largest response in the series, negative = inhibition was 19.2%.

Take `Cc1ccc2c(c1)N(CC(=O)NCCc1ccc(Cl)cc1)C(=O)c1cccnc1O2`: the largest response in the series, negative = inhibition was -4.46%.
